Assay results reported in PubChem BioAssay AID1578 (Sanford-Burnham Center for Chemical Genomics, 2009).
Hit rate of the full screen: of about 290,000 compounds, about 3,000 (1%) were called active. This is one part of a sample in which actives are shown more often than they occur. A number with no mark means an inactive call. No stated cut-off is given here; in the data, active means inhibition mostly above about 36% (no sharp cut-off); inactive means mostly below about 34%.

test: NOD1 signaling inhibitors, primary screen, cell-based, luminescence, uHTS (AID 1578); settings: NOD1-driven NF-kB luciferase reporter cells, at 4 µM, hits give high values;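 further: HEK-293T reporter cells stimulated with the NOD1 agonist gamma-tri-DAP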

Row | Structure (SMILES) | inhibition
1 | O=Cc1[nH]c2ccccc2c1N(C(=O)CCl)c1ccc([N+](=O)[O-])cc1 | 19.2%
2 | O=C(CCN1C(=O)/C(=C\c2cccs2)SC1=S)Nc1ccccn1 | -42%
3 | COc1ccc(NC(=O)c2cc([N+](=O)[O-])ccc2O)cc1 | 99.1% (active)
4 | CC1CCc2nc3ccccc3c(C(=O)OCC(=O)N(C)C3CCS(=O)(=O)C3)c2C1 (configuration not stated) | -19.9%
5 | COc1ccc(/C=N/NC(=O)CSc2ccccc2)cc1OC | -7.9%
6 | COc1cc(OC)cc(C(=O)O/N=C(\N)c2ccccn2)c1 | -12.2%
7 | CCN(CC)c1ccc(S(=O)(=O)N2CCOCC2)cc1NC(=O)CN1CCN(Cc2ccccc2)CC1 | -3.8%
8 | CC(=O)c1cccc(NC(=O)C2C(c3ccccc3)C2(Cl)Cl)c1 (configuration not stated) | -15.1%
9 | O=C(O)c1c2c(nc3ccccc13)/C(=C/c1ccc(O)cc1)CCC2 | -23.9%
10 | O=C(NCC1CCCO1)c1ccc(Oc2ccc([N+](=O)[O-])cc2)cc1 (configuration not stated) | 42.4% (active)
11 | CCCOC1CCCN(C(=O)CCCn2nnnc2CN2CCOCC2)C1 (configuration not stated) | 10.3%
12 | CC(/C=C1\SC(=S)N(CC(=O)O)C1=O)=C\c1ccccc1 | -14.7%
13 | O=C1C(Cl)=C(Nc2ccc3cn[nH]c3c2)C(=O)c2ccccc21 | 61.1% (active)
14 | O=C(OCC(=O)c1cccs1)c1ccccc1 | 2.3%
15 | C=CCN(CC=C)C(=S)NC(=O)c1ccc(OC)c(Br)c1 | 30.4%
16 | CCN(CC)S(=O)(=O)c1ccc(S(=O)(=O)N2CCN(C(=O)c3ccco3)CC2)cc1 | -3.5%
17 | COC(=O)c1c(C)noc1-c1ccc(Cl)cc1 | -8.4%
18 | COc1cc(/C=N/O)ccc1OCc1ccc(C(=O)O)cc1 | 100% (active)
19 | COc1ccc(-n2c(C)c3c(OC)cccc(=O)c3c2C)cc1 | 16.3%
20 | O=C(Nc1cccc(S(=O)(=O)Nc2ccccc2F)c1)c1ccc2ccccc2n1 | 33.7%
21 | COc1ccc(O)c(CN2CCC(n3nccc3NC(=O)CCOc3ccccc3)CC2)c1 | -1.2%
22 | COc1ccc(-c2onc3ccc(Cl)cc23)cc1 | -9.1%
23 | Cc1c(C)c2c(OCC(=O)N3CCC(C(=O)NCC(C)C)CC3)cc3c(c2oc1=O)CCC(C)(C)O3 | -19.1%
24 | Cc1[nH]nc2c1C(c1cccnc1)N(c1ccc(Br)cc1)C2=O (configuration not stated) | 43.6% (active)
25 | CC(Oc1ccccc1)C(=O)N=Nc1c(O)[nH]c2ccc(Br)cc12 (configuration not stated) | -9.4%
26 | Cc1cccc(N(C(=O)CNC(=O)c2ccco2)C(C(=O)NC2CCCC2)c2ccncc2)c1 (configuration not stated) | -12.6%
27 | CN(C(=O)COC(=O)/C=C/c1cccc([N+](=O)[O-])c1)C1CCS(=O)(=O)C1 (configuration not stated) | 61.3% (active)
